Laboratory results as given in PubChem BioAssay (NCI).
Compounds without any hit were thinned out: in the full panel of roughly 83,000, 20% have a hit.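 Results are percent growth after 48 hours of single-concentration exposure. 100 means growth as in untreated cells, lower positive values show inhibition; negative values down to -100 show cell death.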 Activity calls are given as the source filed them. How the source made its calls: active means growth percent below 10; inactive means the rest.

What was measured:
Assay in all cases: NCI-60 one-dose screen, 48 h (100 = growth as untreated, 0 = no growth, -100 = all killed)
Conditions in all cases: 10 µM unless noted
NCI-H23 lung = system: NCI-H23 lung
NCI-H226 lung = system: NCI-H226 lung
NCI-H322M lung = system: NCI-H322M lung
HOP-62 NSCLC = system: HOP-62 NSCLC
NCI-H460 lung = system: NCI-H460 lung
HOP-92 NSCLC = system: HOP-92 NSCLC
NCI-H522 lung = system: NCI-H522 lung
A549/ATCC NSCLC = system: A549/ATCC NSCLC
786-0 renal = system: 786-0 renal
COLO 205 colon = system: COLO 205 colon

Measured: growth

C[C@H]1[C@H]2[C@H]3CC[C@@H]4[C@@]5(C)C/C(=C/c6cccnc6)C(=O)C(C)(C)[C@@H]5CC[C@@]4(C)[C@]3(C)CC[C@]23CO[C@]1(C)[C@@H](C(=O)/C=C\c1cccnc1)C3
active: NCI-H23 lung -48.7% | NCI-H226 lung -13.5% | HOP-62 NSCLC -13.6% | NCI-H460 lung -45.3% | HOP-92 NSCLC -20% | NCI-H522 lung -34.4% | A549/ATCC NSCLC -24.6% | 786-0 renal -39% | COLO 205 colon -56.8%
inactive: NCI-H322M lung 46.4%

COc1cc(/C=C/C(=O)c2cccc(-n3cc(-c4ccccc4)[nH]c3=O)c2)ccc1O
inactive: NCI-H23 lung 84.5% | NCI-H226 lung 105% | NCI-H322M lung 85.4% | HOP-62 NSCLC 129% | NCI-H460 lung 89.2% | HOP-92 NSCLC 45.3% | NCI-H522 lung 26.2% | A549/ATCC NSCLC 66.7% | 786-0 renal 74% | COLO 205 colon 100%

O=C1CC(N2C(=O)/C(=C/C(Cl)=C\c3ccc([N+](=O)[O-])cc3)SC2=S)C(=O)N1c1ccc(O)cc1 (stereo not given)
inactive: NCI-H322M lung 12.2% | A549/ATCC NSCLC 15.6%
active: NCI-H23 lung -41.7% | NCI-H226 lung -64% | HOP-62 NSCLC 5.91% | NCI-H460 lung 0.922% | HOP-92 NSCLC -6.73% | NCI-H522 lung -24.1% | 786-0 renal -3.2% | COLO 205 colon -42.9%

N#Cc1nc2c(S(=O)(=O)c3ccc(Cl)cc3)c(N)n(Nc3cccc(Cl)c3)c2nc1C#N
inactive: NCI-H23 lung 44.7% | NCI-H226 lung 85.2% | NCI-H322M lung 30.8% | HOP-62 NSCLC 40.2% | NCI-H460 lung 65.7% | NCI-H522 lung 57.3% | A549/ATCC NSCLC 43.3% | 786-0 renal 43.9% | COLO 205 colon 72.5%
active: HOP-92 NSCLC -33.2%

O=C(/C=C/c1cccc(O)c1)c1cccc(-n2cc(-c3ccc4ccccc4c3)[nH]c2=O)c1
active: NCI-H322M lung 4.64% | HOP-62 NSCLC -20.9% | NCI-H460 lung -9.23% | 786-0 renal -87.9% | COLO 205 colon -8.8%
inactive: NCI-H23 lung 28.2% | NCI-H226 lung 88.9% | HOP-92 NSCLC 42.6% | NCI-H522 lung 75.9% | A549/ATCC NSCLC 61.8%

COc1ccc(-c2nc(SCC(=O)Nc3nc(-c4ccccc4)cs3)[nH]c(=O)c2C#N)cc1
inactive: NCI-H23 lung 88.3% | NCI-H226 lung 85% | NCI-H322M lung 90.7% | HOP-62 NSCLC 82.4% | NCI-H460 lung 114% | HOP-92 NSCLC 81.5% | NCI-H522 lung 84% | A549/ATCC NSCLC 104% | 786-0 renal 100% | COLO 205 colon 112%

COC(=O)[C@]12CC[C@@H](C)[C@H](C)[C@@H]1C1=CC[C@@H]3[C@@]4(C)C(C=O)=C[C@@](C)(COC(=O)/C=C/c5ccccc5)[C@@H]4[C@H](O)C[C@@]3(C)[C@]1(C)CC2
active: HOP-62 NSCLC -5.38% | NCI-H460 lung -19.1% | HOP-92 NSCLC -5.49% | NCI-H522 lung -16.3% | A549/ATCC NSCLC 3.82% | 786-0 renal -5.1% | COLO 205 colon -37%
inactive: NCI-H23 lung 10.4% | NCI-H226 lung 10.1% | NCI-H322M lung 42%

NC(=S)Nc1cccc(O)c1
inactive: NCI-H23 lung 90.6% | NCI-H226 lung 96.9% | NCI-H322M lung 88.9% | HOP-62 NSCLC 89.8% | NCI-H460 lung 104% | HOP-92 NSCLC 98.9% | NCI-H522 lung 93.1% | A549/ATCC NSCLC 99.8% | 786-0 renal 100% | COLO 205 colon 129%

C[n+]1cc2c3c(ccc2c2ccc4cc5c(cc4c21)OCO5)OCO3
active: NCI-H23 lung -67% | NCI-H226 lung -87.7% | NCI-H322M lung -93.8% | HOP-62 NSCLC -83.8% | NCI-H460 lung -54.7% | HOP-92 NSCLC -80.6% | NCI-H522 lung -74.2% | A549/ATCC NSCLC -86.2% | 786-0 renal -87.5% | COLO 205 colon -84.5%

Cc1ccccc1NC(=O)N/C(N)=N/c1nc(-c2cccc([N+](=O)[O-])c2)cs1
inactive: NCI-H23 lung 16.8% | NCI-H226 lung 58.8% | NCI-H322M lung 90.7% | HOP-62 NSCLC 42.3% | NCI-H460 lung 27% | HOP-92 NSCLC 60.2% | NCI-H522 lung 18% | A549/ATCC NSCLC 54.2% | 786-0 renal 71.6% | COLO 205 colon 37.5%

NC(=N\N=C/c1ccccc1[N+](=O)[O-])/C(N)=N\N=C/c1ccccc1[N+](=O)[O-]
inactive: NCI-H23 lung 104% | NCI-H226 lung 107% | NCI-H322M lung 146% | HOP-62 NSCLC 94% | NCI-H460 lung 104% | HOP-92 NSCLC 89% | NCI-H522 lung 89.3% | A549/ATCC NSCLC 114% | 786-0 renal 103% | COLO 205 colon 109%

CCN(CC)c1ccc2nc3c4ccccc4c(=NC(=O)c4ccccc4-c4c5ccc(N(CC)CC)cc5[o+]c5cc(N(CC)CC)ccc45)cc-3oc2c1
active: NCI-H460 lung -54.1% | HOP-92 NSCLC 1.45% | NCI-H522 lung -5.73% | 786-0 renal -28.3% | COLO 205 colon -80.1%
inactive: NCI-H23 lung 10.9% | NCI-H226 lung 76.5% | NCI-H322M lung 11.6% | HOP-62 NSCLC 17.4% | A549/ATCC NSCLC 14.5%

Cc1cc(C)c(-c2c(C)cc(C)cc2CBr)c(CBr)c1
inactive: NCI-H23 lung 85.8% | NCI-H226 lung 100% | NCI-H322M lung 102% | HOP-62 NSCLC 84.6% | NCI-H460 lung 77.2% | HOP-92 NSCLC 106% | NCI-H522 lung 66.4% | A549/ATCC NSCLC 68.6% | 786-0 renal 95.8% | COLO 205 colon 78.6%

COC(=O)[C@]12CC[C@@H](C)[C@H](C)[C@@H]1C1=CC[C@@H]3[C@@]4(C)C(C=O)=C[C@@](C)(COS(C)(=O)=O)[C@@H]4C(=O)C[C@@]3(C)[C@]1(C)CC2
inactive: NCI-H23 lung 35.3% | NCI-H226 lung 67.2% | NCI-H322M lung 89.2% | HOP-62 NSCLC 41.7% | NCI-H460 lung 42.4% | HOP-92 NSCLC 39.8% | NCI-H522 lung 22.2% | A549/ATCC NSCLC 27.6% | 786-0 renal 40.7% | COLO 205 colon 32.1%
